This passage reports Potency and activity change, negative = inhibition results from PubChem BioAssay (NCATS).

Inconclusive results are not listed. Entries that show only a call come without a potency. A number with no mark means an inactive call. Calls of active or inactive are those of the source. Calls follow the shape of the dose curve; as a rule, active = well fitted inhibition curve with a large enough effect; inconclusive = small, poorly fitted or top-dose-only effect; inactive = flat fitted curve, though single readings scatter.

The subject of the assay is Zika virus NS2B-NS3 protease. The assay is described as follows: Primary screen GU AMC qHTS for Zika virus inhibitors (AID 1347154). Also: nearly all actives have a fitted effect of over 70% in size. The following applies: Zika NS2B-NS3 unlinked protease, AMC fluorogenic substrate; series mostly up to 54.1 µM. Summed up: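 Fluorogenic AMC-substrate cleavage by noncovalent NS2B-NS3 protease complex (25 nM, pH 8.0 Tris buffer with Tween 20) followed for 15 minutes at room temperature (~20% conversion). Percent inhibition from ex340/em450 signal change, fitted by 4-parameter Hill equation.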
(In qHTS, concentration-response curves come from the screen itself.)
Consider `O=C(CCN1CCN2CCCC2C1)N1c2ccccc2Sc2ccc(Cl)cc21` (stereo not given), for which the Potency result is “inactive”.

On to `Clc1cccc(C(c2ccc3nc[nH]c3c2)n2ccnc2)c1` (stereo not given), for which the Potency result is “inactive”.

Regarding `CC1=C(C(=O)O)N2C(=O)[C@@H](NC(=O)[C@H](N)c3ccccc3)[C@H]2SC1`, the Potency result was “inactive”.

In the case of `O=C(NCCc1c[nH]c2ccccc12)c1cccnc1`, the Potency result was “inactive”.

For the compound `CCCCNC(=O)NS(=O)(=O)c1ccc(N)cc1`, the Potency result is “inactive”.

Consider `CN1CCN(c2cc3c(cc2F)c(=O)c(C(=O)O)cn3-c2ccc(F)cc2)CC1`, for which the Potency result was “inactive”.

As for `CC(=O)Nc1ccc(OC(=O)c2ccccc2OC(C)=O)cc1`, the Potency entry is “inactive”.

With `COc1cc(N)c(Cl)cc1C(=O)NC1CCN(Cc2ccccc2)CC1`, the Potency result was “inactive”.

Regarding `Cn1c(=O)c2[nH]c(Br)nc2n(C)c1=O`, the Potency result was “inactive”.

As to `O=C(Nc1ccccc1)OCC(CN1CCCCC1)OC(=O)Nc1ccccc1` (stereo not given), the Potency result is “inactive”.

As to `c1ccc(-c2nc[nH]c2-c2ccccc2)cc1`, the Potency result was “inactive”.

For the compound `O=C1c2cccc3c2[C@H](CCC3)CN1[C@@H]1CN2CCC1CC2`, the Potency result was “inactive”.

For `CC(=O)N[C@@H](CCC(=O)O)C(=O)O`, the Potency entry is “inactive”.

As for `CCOc1ccccc1OCCN[C@H](C)Cc1ccc(OC)c(S(N)(=O)=O)c1`, the Potency entry is “inactive”.

`O=C(Nc1ccc([N+](=O)[O-])cc1)Nc1ccc([N+](=O)[O-])cc1`: the Potency result is “inactive”.

Take `CCOC(=O)Nc1ccc2c(c1)N(C(=O)CCN1CCOCC1)c1ccccc1S2`: the Potency result is “inactive”.

Take `NCCNC(=O)c1ccc(Cl)cn1`: the Potency result is “inactive”.

Take `CCCc1ncc(C[n+]2ccccc2C)c(N)n1`: the Potency result was “inactive”.

For the compound `CCCCCCCCCCCCCCCCO`, the Potency entry is “inactive”.

Turning to `O=C(CN1CCN(Cc2ccc3c(c2)OCO3)CC1)N1c2ccccc2Sc2ccccc21`, the Potency result was “inactive”.

`O=C(O)c1ccc(S(=O)(=O)N(Cl)Cl)cc1`: the Potency result is “inactive”.

On to `CC(=O)Nc1ccc(S(=O)(=O)Nc2ccc([N+](=O)[O-])cc2)cc1`, for which the Potency result was “inactive”.

As for `CC(C)CCCC(C)N` (stereo not given), the Potency result was “inactive”.

With `CC(C)(C)NCC(O)COc1cccc2c1C[C@H](O)[C@H](O)C2` (stereo not given in full), the Potency result was “inactive”.

Regarding `O=C(Nc1cccc(C2=NCCN2)c1)Nc1cccc(C2=NCCN2)c1`, the Potency result was “inactive”.

Regarding `COc1cc(NS(=O)(=O)c2ccc(N)cc2)ncn1`, the Potency entry is “inactive”.

On to `N=C(N)N1CCc2ccccc2C1`, for which the activity change, negative = inhibition was 1.62% [at 4.99 µM].

Consider `Cc1cc(-c2ccccc2)nnc1NCCN1CCOCC1`, for which the Potency entry is “inactive”.

Take `CC[C@H](c1ccc(O)cc1)[C@@H](CC)c1ccc(O)cc1`: the Potency entry was “inactive”.

As to `CC(C)NCC(O)c1ccc2ccccc2c1` (stereo not given), the Potency entry was “inactive”.

Consider `C=C[C@H]1CN2CC[C@H]1C[C@@H]2[C@@H](O)c1ccnc2ccc(OC)cc12`, for which the Potency entry was “inactive”.

With `O=C(Nc1ncc([N+](=O)[O-])s1)c1cccs1`, the Potency entry is “inactive”.

In the case of `CCNC(=O)NCc1cccc(Cl)c1`, the Potency result was “inactive”.

For `CCN(CC)CCNc1ccc(CO)c2sc3ccccc3c(=O)c12`, the Potency entry was “inactive”.

As for `C=CCN1CCc2nc(N)sc2CC1`, the Potency result is “inactive”.

As to `CCN(CC)CCNC(=O)c1cc(Br)c(N)cc1OC`, the Potency result is “inactive”.

In the case of `CC(C)(C)CC(C)(C)c1ccc(O)c(-n2nc3ccccc3n2)c1`, the Potency result was “inactive”.

As to `CCCCCN=C(N)N/N=C/c1c[nH]c2ccc(OC)cc12`, the Potency entry is “inactive”.

In the case of `FC(F)(F)C(F)(F)C(F)(F)C(F)(F)C(F)(F)C(F)(F)C(F)(F)C(F)(F)Br`, the Potency entry is “inactive”.

Turning to `CNCCc1ccccn1`, the Potency entry was “inactive”.
